Mtb UGM inh: M. tuberculosis UGM enzyme inhibitors, primary screen, biochemical, fluorescence polarization, single point; UDP-galactopyranose mutase (Mycobacterium tuberculosis (strain ATCC 25618 / H37Rv)), …; purified UGM, fluorescence polarization probe displacement; inhibition, % at 10 µM; hit rate 0.06% among 320,000; AID 504406, 2011; in the data active = inhibition above about 10%, passing the limit was not always enough; inconclusive = no clear call, values can overlap the other calls
Mtb betalactam: beta-lactam sensitization of Mtb H37Rv, H37Rv; hit rate 0.27% among 330,000; M. tuberculosis H37Rv growth with meropenem, percent inhibition; AID 434955, 2010; inhibition, % at 25 µM; call rule not given here;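 also: growth measured after seven days incubation then overnight dye step; 0% = bacteria only wells and 100% = bacteria with antibiotic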
Vc quorum ag: inducers of Vibrio cholerae quorum light production without autoinducers, primary screen, BH1578 luxS cqsA deficient, single point. hit rate 0.16% among 350,000. V. cholerae BH1578 lux reporter, luminescence, 6 h. activation, % at 18.7 µM; in the data active = activation mostly above about 9.7%, no sharp cut-off; inconclusive = no clear call, values can overlap the other calls; inactive = mostly below about 3.7%
FadD28 FP inh: inhibitors of FadD28 bisubstrate probe binding, primary screen, biochemical, fluorescence polarization, single point | inhibition, % at 12.5 µM | Mycobacterium tuberculosis FadD28 fatty-acid-AMP ligase | hit rate 0.22% among 360,000; in the data active = inhibition above about 8.5%, passing the limit was not always enough; inconclusive = no clear call, values can overlap the other calls
Rv3671c protease: Rv3671c serine protease inhibitors, primary screen, biochemical, fluorescence polarization, M. tuberculosis H37Rv | inhibition, % at 5.96 µM | P9WHR9 | AID 2606, 2010 | hit rate 0.048% among 320,000; in the data active = inhibition above about 38%;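 also: extracellular domain of Rv3671c used as enzyme; 0% = enzyme with DMSO and 100% = no enzyme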
Target sequence (P9WHR9 whole entry, looked up, the tested form may be a part): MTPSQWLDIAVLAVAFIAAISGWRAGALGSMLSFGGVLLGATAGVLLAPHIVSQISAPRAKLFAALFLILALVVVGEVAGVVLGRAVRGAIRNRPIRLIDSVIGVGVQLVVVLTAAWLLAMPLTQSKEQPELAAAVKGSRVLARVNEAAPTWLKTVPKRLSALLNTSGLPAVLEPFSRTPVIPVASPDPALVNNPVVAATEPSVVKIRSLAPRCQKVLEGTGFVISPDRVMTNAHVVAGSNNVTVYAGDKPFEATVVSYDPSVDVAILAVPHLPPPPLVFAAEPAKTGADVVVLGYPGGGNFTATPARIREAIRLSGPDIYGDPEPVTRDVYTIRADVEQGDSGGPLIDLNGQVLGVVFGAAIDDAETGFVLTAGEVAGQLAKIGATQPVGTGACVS
PrP 5UTR inh: inhibition of PrP 5' UTR reporter expression; AID 488862, 2010; hit rate 0.35% among 340,000; cell-based PrP 5' UTR mRNA reporter, plate reader; inhibition, % (test concentration not listed); in the data active = inhibition above about 52%; also: 0 = median of the neutral control wells
PrP 5UTR single: prion 5' UTR mRNA inhibition, cherry-pick retest | shares compounds with PrP 5UTR inh | cell-based prion protein 5' UTR reporter, plate reader | inhibition, % at 2.5 µM | hit rate 48% among 1,100; in the data active = inhibition above about 54%; inconclusive = no clear call, values can overlap the other calls
Starred values were filed as active, the others as inactive; i = inactive; ? = inconclusive; . = no result shown. Rows were chosen to be rich in hits. Some 0.76% of all compounds tested hit in one or more screens of this group.

SMILES | Mtb UGM inh | Mtb betalactam | Vc quorum ag | FadD28 FP inh | Rv3671c protease | PrP 5UTR inh | PrP 5UTR single
Cc1cc(C)c(C#N)c(SCc2nnc(-c3ccccc3)o2)n1 | 2.2 | 5.7 | -0.2 | 0.4 | -12.7 | 67.6* | 67.4*
Cn1ncnc2c(=O)n(C)c(=O)nc1-2 | -0.2 | 100.3 | -0.4 | ? | -187.8 | 95.9* | 97.6*
Cc1ccc(-c2cn3nc(C)c(C)nc3n2)cc1 | 0.7 | 3.0 | i | -1.1 | 3.1 | 67.0* | 64.5*
CCOc1ccc(N(CC(=O)N2CCc3ccccc32)S(=O)(=O)c2c(C)noc2C)cc1 | -0.5 | 15.3 | -0.1 | -2.2 | 1.4 | 79.1* | 9.0
N#Cc1c(NC(=O)CSc2ncn[nH]2)sc2c1CCCC2 | 0.4 | 79.2 | 5.0 | 0.0 | -8.4 | 67.6* | 66.9*
COc1ccc(OC)c(-c2nc(C(=O)NCCCN3CCOCC3)cc3c2[nH]c2ccccc23)c1 | 3.1 | -3.2 | -0.6 | -2.9 | -2.9 | 54.0* | 0.6
Nc1ccc2oc(-c3cccc4ccccc34)nc2c1 | 2.4 | 9.3 | -16.7 | 0.5 | 2.8 | 51.5* | 64.8*
O=C1NC(=S)SC1=Cc1ccccc1Br | . | . | -3.8 | -10.8 | . | -16.2 | .
CC(C)(C)OC(=O)N1CCC(CC2CC(c3cccc(Br)c3)=NO2)(C(=O)O)CC1 (stereo not drawn) | 3.9 | 7.0 | -0.6 | -1.5 | -9.5 | -5.4 | .
COc1cc2cc(C#N)c(SCC(=O)N3CCOCC3)nc2cc1OC | 0.9 | 2.2 | -0.6 | -3.4 | 7.1 | 71.5* | -28.7
Cc1ccc(NC(=O)c2cc3ccccc3oc2=N)cc1 | -2.9 | 3.2 | i | 1.2 | -4.6 | 67.5* | 38.6
COC(=O)c1sc(=S)sc1C(=O)OC | 3.5 | -2.4 | i | -2.8 | -17.8 | -14.1 | .
CCOc1ccc(NC(=O)CN(C)C(=O)C2CCCC2)cc1OCC | 1.8 | 4.7 | i | -2.4 | -4.5 | 82.7* | -12.9
CC(C)Oc1ccccc1C1CC(=O)Nc2cc3c(cc21)OCO3 (stereo not drawn) | -0.4 | 9.8 | -0.3 | -3.6 | 0.5 | 47.5 | .
COc1cccc2c1C(CO)N1C(C#N)C3CC(C(=O)O)C(C1C2)N3C (stereo not drawn) | -3.0 | 100.1 | -0.3 | -0.8 | 8.1 | 69.3* | 75.0*
COC(=O)Nc1ccc(S(=O)(=O)N2CCCCC2C(=O)NCc2ccco2)cc1 (stereo not drawn) | -0.4 | -3.6 | -1.7 | -2.4 | 7.3 | 89.2* | 26.7
COc1ccc(/C=C2\SC(=S)N(CCC(=O)Nc3ccc(C(=O)O)cc3)C2=O)cc1 | 1.4 | -1.1 | i | -4.0 | 2.3 | -16.1 | .
CN=c1scc(-c2ccccc2F)n1/N=C/c1ccc[nH]1 | 0.8 | 11.7 | -0.1 | -0.3 | -12.9 | 92.2* | 90.8*
COc1cccc(C(=O)NC2CCSC2=O)c1 (stereo not drawn) | 0.9 | -0.8 | i | -1.8 | 4.3 | 3.3 | .
COc1ccc(CNC(=O)Cc2ccc(NC(=O)C3=C(C)OCCS3)cc2)cc1 | -0.9 | 8.1 | i | 0.0 | -3.8 | -84.7 | .
O=C(OCc1cnc(Cl)s1)c1cccs1 | -0.1 | 5.0 | 0.7 | -1.8 | 1.8 | -36.0 | .
COC(=O)c1c(NC(=O)c2ccc([N+](=O)[O-])o2)sc2c1CCN(C(C)C)C2 | -0.7 | 99.9 | 0.9 | -2.2 | 6.2 | 65.8* | 97.4*
Cc1ccc(-c2nn(-c3ccccc3)cc2CO)cc1 | -1.2 | -1.0 | i | -4.5 | -12.4 | -45.9 | .
O=[N+]([O-])c1ccc(OCCO)nc1 | 1.7 | -5.1 | 0.2 | -0.7 | 0.7 | -10.0 | .
COc1ccc(S(=O)(=O)N2CCN(C(=O)COc3ccc(C)c(C)c3)CC2)cc1OC | -2.2 | 1.5 | . | -1.2 | 1.3 | -10.3 | .
SMILES | Mtb UGM inh | Mtb betalactam | Vc quorum ag | FadD28 FP inh | Rv3671c protease | PrP 5UTR inh | PrP 5UTR single
C(=N\Nc1nc2ccccc2[nH]1)/c1ccccc1 | -2.8 | 42.2 | -0.7 | -1.9 | 8.8 | 55.1* | -56.2
COc1ccc(O)c(/C=N/n2c(-c3ccco3)csc2=Nc2cccnc2)c1 | -3.0 | 2.1 | 0.2 | 0.5 | 8.5 | -16.7 | .
COc1cc([N+](=O)[O-])ccc1NC(=O)COC(=O)C=C(C)C | -1.8 | 5.9 | -0.1 | -0.3 | -11.6 | 61.1* | -21.6
COc1ccc(/C=C2\CCn3c2nc2ccccc2c3=O)cc1OC | 0.1 | 3.5 | 0.8 | 2.2 | -7.8 | -42.0 | .
CCCc1cc(CNC(=O)C2CCC(=O)N(Cc3ccccc3F)C2)on1 (stereo not drawn) | -0.4 | -8.4 | -0.3 | -2.3 | -9.4 | -9.8 | .
Cn1c(C=O)c(C#Cc2ccccc2)c2ccccc21 | -0.8 | 25.6 | i | -2.7 | -5.3 | -21.7 | .
Cc1cc2ncn(/N=C/c3ccc([N+](=O)[O-])s3)c2cc1C | -8.0 | 100.0 | 0.0 | -2.3 | 6.6 | -15.2 | .
O=C(NCc1cccc(C(F)(F)F)c1)c1cccc2c1C(=O)c1ccc(N3CCC(Cc4ccccc4)CC3)cc1S2(=O)=O | 8.6 | 4.4 | 0.4 | -1.7 | -24.0 | -15.9 | .
CCCCOCC(O)CCc1n[nH]c(=S)n1-c1ccccc1 (stereo not drawn) | 2.3 | -6.9 | i | -0.9 | -5.6 | 79.7* | 4.8
C=CCN=C1NN=C(c2ccc3c(c2)OCCO3)CS1 | 0.6 | -6.0 | 0.4 | 1.6 | -5.9 | 59.3* | 79.3*
N#CCCNS(=O)(=O)c1ccc(C(=O)OCCCOC(=O)c2ccc(S(=O)(=O)NCCC#N)cc2)cc1 | 0.5 | 1.8 | i | 1.2 | -4.2 | -18.9 | .
O=C(COc1cc(Cl)c(Cl)cc1Cl)NCCN1CCOCC1 | -1.8 | -6.5 | i | -0.2 | 3.3 | 55.2* | -23.8
O=C(NCc1ccc(OC(F)(F)F)cc1)c1cccc2c1C(=O)c1ccc(N3CCCC3)cc1S2(=O)=O | 4.2 | 6.5 | -4.5 | -0.1 | -2.6 | 13.1 | .
COc1ccc(CCC(=O)NCCOc2ccc(Cl)cc2)cc1 | 0.5 | 7.4 | -7.7 | -3.3 | -1.2 | -16.9 | .
C=C1CC(Cn2cc(Br)c(=O)[nH]c2=O)(c2ccc(-c3ccccc3)cc2)OC1=O (stereo not drawn) | . | . | i | -1.5 | . | 60.6* | 72.3*
O=C1CC(SC(=NCc2ccc3c(c2)OCO3)Nc2ccccc2)C(=O)N1 (stereo not drawn) | 0.2 | 2.8 | -0.6 | -2.3 | 0.5 | 73.4* | -15.2

Compound activity from PubChem.
